Laboratory results taken from PubChem BioAssay AID602230 (The Scripps Research Institute Molecular Screening Center, 2012).
Among all 1,400 compounds or so, about 450 (32%) were called active. Not all results are given here. A number with no mark means an inactive call. Cut-off read from the data, not from the text of the source: active = inhibition above about 16%; inactive = the rest.

What follows are molecules tested against Lon protease (Escherichia coli (strain K12)) (UniProt P0A9M0) (assay: inhibition of eLon from E. coli – biochemical, fluorescence polarization, confirmation (AID 602230;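 note: 0% = enzyme with probe and DMSO and 100% = no enzyme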)). Conditions: purified E. coli Lon, at 7.94 µM, hits give high values.
Lon protease (Escherichia coli (strain K12)), sequence (P0A9M0 whole entry, looked up): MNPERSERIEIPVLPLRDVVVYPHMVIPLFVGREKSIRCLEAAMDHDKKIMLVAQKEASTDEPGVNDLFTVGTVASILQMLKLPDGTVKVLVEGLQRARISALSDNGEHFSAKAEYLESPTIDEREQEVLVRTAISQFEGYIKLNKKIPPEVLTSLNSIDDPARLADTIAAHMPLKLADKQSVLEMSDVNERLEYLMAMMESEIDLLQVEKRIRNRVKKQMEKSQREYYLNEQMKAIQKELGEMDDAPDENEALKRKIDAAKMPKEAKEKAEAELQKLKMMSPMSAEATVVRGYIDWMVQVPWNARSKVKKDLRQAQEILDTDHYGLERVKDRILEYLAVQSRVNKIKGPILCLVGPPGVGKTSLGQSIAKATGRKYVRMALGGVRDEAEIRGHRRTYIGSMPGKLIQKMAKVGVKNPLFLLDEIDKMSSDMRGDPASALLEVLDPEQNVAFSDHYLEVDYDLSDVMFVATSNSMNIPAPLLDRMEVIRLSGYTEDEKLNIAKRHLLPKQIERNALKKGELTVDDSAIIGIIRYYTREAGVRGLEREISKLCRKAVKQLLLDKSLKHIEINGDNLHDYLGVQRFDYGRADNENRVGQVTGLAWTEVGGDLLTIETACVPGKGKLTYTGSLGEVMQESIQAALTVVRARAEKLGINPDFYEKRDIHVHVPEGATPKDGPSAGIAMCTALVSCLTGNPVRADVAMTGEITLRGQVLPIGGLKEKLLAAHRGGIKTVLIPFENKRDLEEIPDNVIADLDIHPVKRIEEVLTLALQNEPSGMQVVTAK
`O=C(COC(=O)C12CC3CC(CC(O)(C3)C1)C2)NC12CC3CC(CC(C3)C1)C2` showed an inhibition of -2.17%. In the case of `COc1ccc(CC(=O)Nc2ccc(-c3nnc(-c4ccccc4)o3)cc2)cc1`, the inhibition is reported as -10.3%. In the case of `O=C1c2cccc3c([N+](=O)[O-])ccc(c23)C(=O)N1CC1CCCO1` (stereo not given), the inhibition is reported as 34.9% (active). `CC(=O)NC(=S)Nc1ccc(NC(=S)NC(=O)c2ccc([N+](=O)[O-])cc2)cc1` showed an inhibition of -6.29%. `COc1ncnc2c1N=C1CC(C)(C)CC(N)=C1S2` was tested, and the inhibition was 111% (active). For `COc1ccc(OC)c(NC(=O)Cc2cccs2)c1`, the inhibition was -9.37%. Molecule `Cc1cccc(N2CCC(NCc3c(C(=O)N4CCCCC4)nc4c(C)cccn34)CC2)c1` has an inhibition of -4.25%. Work on `NS(=O)(=O)c1ccc(NC(=O)COC(=O)c2c3c(nc4ccccc24)/C(=C\c2ccc4c(c2)OCO4)CCC3)cc1` yielded an inhibition of 4.57%. For `COC(=O)C[n+]1cccc2ccccc21`, the inhibition was 116% (active). Molecule `O=C1C2C3C=CC(C4CC34)C2C(=O)N1/N=C/c1ccc(-c2ccccc2[N+](=O)[O-])o1` (stereo not given) has an inhibition of 1.11%. For `CCCN(CCC)C(=O)C1c2ccccc2Oc2ccccc21`, the inhibition was -11.4%. With `CC1=NN(C(=O)CCc2ccccc2O)C(O)(C(F)(F)F)C1` (stereo not given) the inhibition was 9.05%. `CCOCCN(C=O)c1cccc(OC)c1` was tested, and the inhibition was -7.16%. With `O=C(C1=C(O)C(=O)N(c2ncccn2)C1c1cccs1)c1ccco1` (stereo not given) the inhibition was 7.23%. For `Clc1ccccc1CSc1nnc(-c2ccco2)c(-c2ccco2)n1`, the inhibition was -6.52%. Molecule `CC1(C)OC(=O)C(=CNC(CO)C(=O)O)C(=O)O1` (stereo not given) has an inhibition of -19.2%. With `N#CC1=C(N)OC2=C(C(=O)CCC2)C1C1CC=CCC1` (stereo not given) the inhibition was 2.64%. Molecule `Cc1coc2c(O)cc3c(c12)OC1(N2CCCCC2)C(=O)NCCCC31` (stereo not given) has an inhibition of 6.1%. For `CC(C(=O)NC1CCCC1)N1CCN(S(=O)(=O)c2ccccc2Cl)CC1` (stereo not given), the inhibition was -0.03%. Work on `Oc1ccc2ccccc2c1N=Nc1nccs1` yielded an inhibition of 3.97%. In the case of `CC/C(C)=N/Nc1nc2sc3c(c2c(=O)[nH]1)CC(C)(C)OC3`, the inhibition is reported as 15.3%. Work on `Cc1ccn2cc(-c3nonc3C)cc2c1` yielded an inhibition of 5.46%. In the case of `Cc1ccc(S(=O)(=O)CCC(=O)OCc2ccccc2)cc1`, the inhibition is reported as -7.16%. In the case of `COc1ccc(C2=CC(c3cccc(OC)c3)n3nnnc3N2)cc1` (stereo not given), the inhibition is reported as 17% (active). `COCCn1c(N)c(NCc2ccccc2)c(=O)[nH]c1=O` showed an inhibition of 7.51%. Work on `COc1ccc(N2CCN(C3CCCCC3NS(=O)(=O)c3ccccc3)CC2)cc1` (stereo not given) yielded an inhibition of -0.98%. `CN(C)Cc1c(C(=O)N/N=C/c2ccccc2OCc2ccc(F)cc2)nnn1-c1nonc1N` was tested, and the inhibition was 4.47%. In the case of `NC(=O)c1ccc(NC(=O)COC(=O)c2c3c(nc4ccccc24)/C(=C\c2ccc4c(c2)OCO4)CCC3)cc1`, the inhibition is reported as -8.01%. `Cc1cccn2c(=O)c3cc(C#N)c(=NC(=O)c4cccnc4)n(CC4CCCO4)c3nc12` (stereo not given) was tested, and the inhibition was -2.72%. `COCCNC(=O)Nc1ccc2nc(-c3ccco3)c(-c3ccco3)nc2c1` was tested, and the inhibition was 23.4% (active). For `O=C(COC(=O)CCc1c[nH]c(=O)[nH]1)Nc1ccccc1Cl`, the inhibition was 51.4% (active). Molecule `O=S(=O)([N-]c1nc2ccccc2nc1-[n+]1ccc(Cc2ccccc2)cc1)c1ccc(Br)s1` has an inhibition of -2.35%. With `COc1ccc(-c2onc3ccc(C(C)=O)cc23)cc1` the inhibition was 182% (active). For `CCCC(O)(CCC)C(=O)NN(C(=O)CCl)c1cccc(C)c1`, the inhibition was -3.35%. In the case of `COc1ccc2[nH]c(C)c(CCN(Cc3cccs3)C(=S)Nc3ccccc3OC)c2c1`, the inhibition is reported as 3.35%. `c1ccc(C(=NNc2nc3ccccc3s2)c2ccccn2)cc1` was tested, and the inhibition was 134% (active). `COc1cc(C(=O)NCc2ccc3c(c2)cc(C)n3C)cc(OC)c1OC` showed an inhibition of -12.4%. With `Cc1cc2nc3c(=O)n(Cc4ccccc4)c(=O)[nH]c3nc2cc1N` the inhibition was 153% (active). In the case of `COc1ccc(S(=O)(=O)N2CCOCC2)cc1NC(=O)Cc1c(F)cccc1Cl`, the inhibition is reported as -1.93%. For `COc1ccc(-c2nc(CS(=O)CC(=O)NCc3ccccn3)c(C)o2)cc1` (stereo not given), the inhibition was 64.8% (active). `CCCn1c(SCC(=O)Nc2c(C)cccc2C)nnc1C(C)C` was tested, and the inhibition was -13.9%. With `CCCSc1ccc([C@H]2N[C@@](Cc3ccccc3)(C(=O)OC)[C@H]3C(=O)N(C)C(=O)[C@@H]23)cc1` the inhibition was -4.5%. Work on `O=C1C=C(NCCNc2c(F)c(F)c(CO)c(F)c2F)CCC1` yielded an inhibition of -15.4%. For `Cc1cc(Br)cn2c(Cc3ccsc3)c(-c3ccc(C#N)cc3)nc12`, the inhibition was 45.3% (active). `CCc1ccc(NC(=O)C(=O)N/N=C(\C)CC(=O)NCCOC)cc1` gave an inhibition of -6.81%.
